GLP1R cytotox = cytotoxic in the GLP-1 receptor inverse agonist counter-screen | HEK293 cAMP-luciferase reporter cells, luminescence, 24 h | Potency, µM (top dose mostly 38.3 µM), for inactives: at the highest dose activity change, negative = inhibition, hits mostly inhibitors | 410,000 tested, 0.13% active | AID 624418;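 note: loss of luciferase light is scored as toxicity; % is set by controls: 0 for no effect and ±100 for the full control effect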
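Quantitative HTS format, 1536 wells, 200 cells/uL seeded. Compounds: 23 nL, 24 h, 37 °C. Detection: luciferase reagent, luminescence at 12 min RT; decreased signal taken as cytotoxic.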
GLP-1R agonist = activates the human GLP-1 receptor | P43220 | AID 624172 | 380,000 tested, 0.007% active | HEK293 GLP-1R CRE-luciferase, luminescence, 4-6 h; cells express a hypersensitive GLP-1R form | Potency, µM (titrated, usually from 45.6 µM), without a hit: at the highest dose activation, most hits filed as activators; note: % of control where 0% means no effect
Target sequence (P43220 whole entry, looked up): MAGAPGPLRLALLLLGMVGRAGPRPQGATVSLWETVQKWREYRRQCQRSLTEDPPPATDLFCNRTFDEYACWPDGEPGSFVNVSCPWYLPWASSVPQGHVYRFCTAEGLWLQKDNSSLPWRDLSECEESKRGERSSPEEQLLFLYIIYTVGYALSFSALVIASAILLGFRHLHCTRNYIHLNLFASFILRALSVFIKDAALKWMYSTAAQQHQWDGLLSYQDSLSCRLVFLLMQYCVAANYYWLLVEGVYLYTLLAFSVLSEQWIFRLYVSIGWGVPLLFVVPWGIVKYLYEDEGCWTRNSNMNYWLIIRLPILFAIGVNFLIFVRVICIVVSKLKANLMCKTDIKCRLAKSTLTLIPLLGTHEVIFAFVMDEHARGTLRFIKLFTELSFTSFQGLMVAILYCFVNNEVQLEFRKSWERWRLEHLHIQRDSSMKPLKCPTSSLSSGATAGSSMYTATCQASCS
GLP1R inv ag = GLP-1 receptor (human) inverse agonism | HEK293 GLP-1R CRE-luciferase, luminescence, 24 h; GLP-1R form is constitutively active | Potency, µM (highest dose often 38.3 µM), for the others: at the top dose activity change, negative = inhibition, actives largely listed as inhibitors | P43220 | AID 624417 | 410,000 tested, 1.6% active; note: % is set by controls: 0 for no effect and ±100 for the full control effect; nearly all actives have a fitted effect of over 55% in size
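Luminescence readout: a drop in cAMP-driven luciferase signal flags inverse agonism at a constitutively active GLP-1R stably expressed in HEK293. Compound exposure lasted 24 hr at 37 deg C, 5% CO2.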
ClpP mod = qHTS Assay for Activators of ClpP | ATP-dependent Clp protease proteolytic subunit (Bacillus subtilis (strain 168)), P80244 | purified B. subtilis ClpP, FRET peptide cleavage, 20 min | Potency, µM (doses to about 57.5 µM), without a hit: at the highest dose activity change, negative = active | 340,000 tested, 1.9% active | AID 651965, 2013; active = well fitted falling curve with a large enough effect; inconclusive = small, poorly fitted or top-dose-only effect; inactive = no such curve, though single readings can be large or run the other way; note: the source files actives as falling curves though it sought activators and does not explain the sign; nearly all actives have a fitted effect of over 65% in size
Target sequence (P80244 whole entry, looked up): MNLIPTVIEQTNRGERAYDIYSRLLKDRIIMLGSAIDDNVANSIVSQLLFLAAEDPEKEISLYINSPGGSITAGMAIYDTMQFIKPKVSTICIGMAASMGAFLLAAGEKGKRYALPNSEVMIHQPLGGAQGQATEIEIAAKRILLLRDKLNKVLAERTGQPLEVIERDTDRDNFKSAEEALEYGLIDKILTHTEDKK
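FRET quenching reversal measured ClpP activation: 10 microg/mL B. subtilis ClpP at pH 8 with the FRET-FV decapeptide, read at 430 nm after 320 nm excitation. The 20-min minus 0-min signal was scaled between DMSO/no-enzyme wells and ADEP (5.8 microM final).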
Starred values were filed as active, the others as inactive; i = inactive; ? = inconclusive; · = no result shown. Hits are enriched below; roughly 3.2% of the tested compounds scored in any of these assays. Unless noted, calls come from the whole dose curve; as a rule, active = well fitted curve in the direction sought with a large enough effect; inconclusive = small, poorly fitted or top-dose-only effect, or another doubt; inactive = no such curve, though single readings can be large; an effect the other way counts as inactive or inconclusive. Potency is the fitted concentration of half-maximal effect.

SMILES | GLP1R cytotox | GLP-1R agonist | GLP1R inv ag | ClpP mod
CCOc1ccc(-c2n[nH]c(C)c2-c2ccccc2OC)c(O)c1 | ? | 5% | 5µM* | -1%
CCCCOc1ccc(Br)cc1/C(C)=N/NC1=NCCN1 | 4.5µM* | 3% | 2.8µM* | -1%
CCCCC(=O)O[C@]1(C(=O)CO)CCC2C3CCC4=CC(=O)CCC4(C)C3C(O)CC21C (stereo partly drawn) | · | -1% | · | ·
O=C(Cn1c(=O)n(Cc2ccc3c(c2)OCO3)c(=O)c2ccccc21)Nc1cccc(Cl)c1 | 1% | 0% | -16% | 2%
O=C1OCCC1Sc1nc2ccccc2c(=O)n1Cc1ccc(F)cc1 (stereo not drawn) | -2% | 15% | -26% | 1%
COc1ccccc1CNC(=O)C(NS(=O)(=O)c1cccs1)C(C)C (stereo not drawn) | -7% | -1% | 15% | 1%
CC(=O)c1cccc(NC(=O)CSc2ncc3c(n2)-c2cc(Cl)ccc2N(Cc2ccccc2)S3(=O)=O)c1 | 3% | · | -1% | 4%
Cc1ccc(CNc2nc(C)nc3sc4c(c23)CCC4)cc1 | 6% | -9% | -18% | -2%
O=C(NCC(c1ccco1)N1CCCCC1)c1ccc(COc2ccc(Cl)cc2)cc1 (stereo not drawn) | -27% | 12% | 2.8µM* | ·
CCN(CC)CCCNC(=O)CCC(=O)Nc1ccc2nc(N3CCC(C)CC3)cc(C)c2c1 | 16% | 11% | 7.1µM* | 4%
CCOC(=O)c1cc(-c2ccc(C)cc2)n(CC(=O)Nc2ccc(OC)c(Cl)c2)c1C | -1% | -1% | -11% | -9%
CN1CCN(c2ccc(NC(=O)COc3cccc4ccccc34)cc2)CC1 | 1% | 14% | 10µM* | ·
C/C=C/c1ccc(OCCCCN2CCN(CC)CC2)c(OC)c1 | 8% | 6% | ? | -4%
CCC(C(=O)NCCC(C)C)N(C(=O)Cn1nnc(-c2ccc(C)cc2)n1)c1cccc(O)c1 (stereo not drawn) | -19% | · | ? | 3%
O=C(c1cnn(C(=O)COc2ccc(Cl)cc2)c1)c1ccccc1O | 1% | -15% | 2% | 37%
COc1ccc(C(CNC(=O)C(C)Oc2ccc(Br)cc2)N2CCOCC2)cc1 (stereo not drawn) | 9% | 1% | -5% | 28µM*
O=S(=O)(NCC(c1ccco1)N1CCN(c2ccc(F)cc2)CC1)c1ccccc1 (stereo not drawn) | 3% | · | ? | -1%
COCCNc1oc(-c2ccc(Cl)cc2)nc1C#N | 12% | 5% | 14% | -5%
CCN(CC(O)COc1ccc(OCC(O)CN(CC)C2CCCCC2)cc1)C1CCCCC1 (stereo not drawn) | -19% | 1% | 2.2µM* | -1%
NC(=O)CSc1nc2ccc(NC(=O)COc3ccccc3)cc2s1 | -11% | · | -23% | -2%
O=C(NC1CCCCC1)N(CCN1CCCC1)Cc1cc2cc3c(cc2[nH]c1=O)OCCO3 | -27% | 5% | 9% | 35µM*
CC(=O)N(Cc1ccc(F)cc1)C1=C(NCc2ccccc2)C(=O)c2ccccc2C1=O | ? | -12% | 10µM* | -4%
Cc1ccc(-c2cc3ccccc3nc2N2CCOCC2)cc1 | 7% | 1% | ? | ·
COc1ccc(-c2nc3c(c(=O)[nH]c(=O)n3Cc3ccccc3)n2Cc2ccccc2)cc1 | -14% | -1% | 0% | 28µM*
N=c1c2c(-c3ccccc3)c(-c3ccccc3)n(Cc3ccccc3)c2ncn1CCCn1ccnc1 | 10µM* | -56% | 7.9µM* | 1%
SMILES | GLP1R cytotox | GLP-1R agonist | GLP1R inv ag | ClpP mod
CCC(c1nnnn1CC1CCCO1)N(CCCO)Cc1cc2cccc(C)c2[nH]c1=O (stereo not drawn) | -3% | 5% | 0% | -11%
COC(=O)C1=C(CN2CCN(C)CC2)NC(=O)NC1c1cc(C)ccc1C (stereo not drawn) | -9% | 3% | 0% | 2%
Cc1ccccc1-c1nc(C(=O)NCC2CCCO2)cc2c1[nH]c1ccccc12 (stereo not drawn) | -19% | ? | 10µM* | 4%
O=C(CN1CCc2ccccc2C1)Nc1ccccc1C(F)(F)F | 8% | 7% | ? | 32µM*
COc1cccc(NC(=O)CN(C)CC(=O)Nc2cccc(C(F)(F)F)c2)c1 | -12% | 26% | 7.1µM* | ·
Nc1c2c(=O)oc(-c3ccccc3)cc2nn1-c1ccccc1 | ? | 12% | 39% | 14µM*
COc1ccccc1Oc1ccc(S(=O)(=O)N2CCOCC2)cc1S(=O)(=O)N1CCOCC1 | 3% | 2% | 5% | -9%
COc1ccc(NC(=O)CSc2nc(-c3cc(OC)c(OC)c(OC)c3)[nH]c2-c2ccc(F)cc2)cc1 | -28% | · | ? | ?
O=C(OC1CCCCC1)c1cc2ccccc2oc1=O | 3% | 21% | 4% | ·
CCOC(=O)c1cc(-c2cccs2)nc2onc(C)c12 | -5% | -4% | 2% | 32µM*
CCCCCCCCCCCCCCCC(=O)O[C@@H]1CC(C)=C(\C=C/C(C)=C\C=C/C(C)=C\C=C\C=C(C)\C=C\C=C(C)\C=C\C2=C(C)C[C@@H](OC(=O)CCCCCCCCCCCCCCC)CC2(C)C)C(C)(C)C1 | · | -8% | · | ·
Cc1cccc(C)c1NC(=O)CN1C(=O)c2ccccc2Sc2ncccc21 | 2% | -2% | 0% | 2%
CC(=O)Nc1ccn(C2COC(COC(=O)c3ccccc3)O2)c(=O)n1 (stereo not drawn) | · | 8% | · | ·
Cc1ccccc1-n1sc2cc(F)ccc2c1=O | 4.5µM* | 4% | ? | ·
O=C(Nc1cnn(Cc2ccc(F)cc2)c1)C(c1ccccc1)c1ccccc1 | -13% | 0% | 4.5µM* | -1%
Cc1ccc(-c2cc(C(F)F)nc(NCc3cccnc3)n2)cc1 | 5% | 16% | ? | 14µM*
C1=Cc2ccccc2/C1=C\c1cc[cH-]c1.[Fe+2].c1cc[cH-]c1 | · | · | · | -3%
COc1cc2c(C#N)c(N3CCCCC3)nc(N)c2c(N)n1 | -15% | 1% | 20% | 28µM*
C[C@H](OC(=O)N1CCN(C(c2ccccc2)c2ccccc2)CC1)[C@@H]1O[C@@]2(C)CCC[C@H]1O2 | 33% | 16% | 10µM* | -3%
COC(=O)c1ccccc1NC(=O)Oc1ccc(C(C)C)cc1 | -20% | -7% | 0% | 32µM*
CCOC(=O)N1CCC(N(CCN(C)C)C(=S)Nc2cccc(Cl)c2)CC1 | -5% | -1% | 11µM* | 1%
CCN(Cc1ccccc1)c1nc2c(S(=O)(=O)c3ccccc3)nnn2c2ccc(Cl)cc12 | 3% | · | 13% | 4%
Cc1c(-c2ccc(Cl)cc2)oc(=O)c2c(N)n(-c3ccccc3)nc12 | ? | 2% | -33% | -16%
COc1cc(/C=C(/C#N)C(=O)NC(C)c2ccccc2)cc(OC)c1O (stereo not drawn) | -6% | 6% | -7% | ·
COc1ccc(C2C(O)C(c3c[nH]c4ccccc34)=NN2C(=O)CCl)cc1 (stereo not drawn) | 11µM* | 1% | ? | ·
N#CC1(C#N)C(c2ccccc2)OC23CCCCCC2C1(C#N)C(=N)O3 (stereo not drawn) | 93% | 2% | 2% | 32µM*
COc1ccc(C2Nc3ccccc3-c3cc(C)nn32)cc1OC (stereo not drawn) | -6% | · | 6% | 14µM*
CCC(=O)c1ccc(OCC(=O)Nc2nc(C)cs2)cc1 | -1% | -4% | 3% | 0%

Screens as filed in PubChem BioAssay.
